Compound activity as filed in PubChem.
BCLXL inh – blocks human Bcl-xL binding to Bim BH3 peptide. inhibition, % at 10.9 µM. AID 2129. Q07817. GST-Bcl-xL / FITC-Bim BH3 peptide fluorescence polarization. 0.7% of 320,000 active;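 active = inhibition above the mean of all tested compounds plus 3 SD, cutoff set per campaign, cut at about 30% in these data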;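 note: 0% = DMSO wells and 100% = unlabeled Bim-BH3 peptide competitor; inhibitors lower millipolarization by displacing the labeled peptide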
Target sequence (Q07817 whole entry, looked up): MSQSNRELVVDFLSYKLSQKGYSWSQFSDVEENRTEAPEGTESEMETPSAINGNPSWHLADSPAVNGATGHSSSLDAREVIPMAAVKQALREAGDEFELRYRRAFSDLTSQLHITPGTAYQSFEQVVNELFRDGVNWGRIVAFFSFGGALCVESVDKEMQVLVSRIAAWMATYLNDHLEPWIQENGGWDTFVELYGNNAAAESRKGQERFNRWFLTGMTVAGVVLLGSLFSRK
GLD-1 RNA inh – GLD-1-TGE RNA interaction inhibition (C. elegans). Q17339. purified GLD-1 + fluorescein TGE RNA, fluorescence polarization. inhibition, % at 5.96 µM. 0.44% of 320,000 active;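 active = percent inhibition above a per-plate cutoff, the plate mean of test compounds plus 3 SD, cut at about 30% in these data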;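 note: 0% = DMSO wells with GLD-1 and probe and 100% = wells lacking GLD-1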
Target sequence (Q17339 whole entry, looked up): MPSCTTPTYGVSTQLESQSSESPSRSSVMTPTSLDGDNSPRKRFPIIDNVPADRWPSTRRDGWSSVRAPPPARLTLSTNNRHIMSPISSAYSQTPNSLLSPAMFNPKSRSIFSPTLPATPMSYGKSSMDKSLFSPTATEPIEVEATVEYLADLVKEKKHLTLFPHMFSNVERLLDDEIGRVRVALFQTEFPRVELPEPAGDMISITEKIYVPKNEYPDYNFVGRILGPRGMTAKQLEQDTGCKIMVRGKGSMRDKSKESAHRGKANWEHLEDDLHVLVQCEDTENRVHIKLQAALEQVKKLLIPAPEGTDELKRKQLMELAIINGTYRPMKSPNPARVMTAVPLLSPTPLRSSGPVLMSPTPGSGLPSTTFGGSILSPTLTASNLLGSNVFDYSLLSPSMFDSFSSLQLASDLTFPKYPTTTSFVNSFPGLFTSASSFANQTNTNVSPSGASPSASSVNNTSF
MCL1-BIM inh – inhibitors of human MCL1 binding to BIM-BH3 peptide; inhibition, % at 10.9 µM; GST-MCL1 / FITC-Bim-BH3 fluorescence polarization; AID 2057; 0.68% of 320,000 active; Q07820;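 active = inhibition above the mean inhibition of all tested compounds plus 3 SD, set per campaign, cut at about 40% in these data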;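 note: 0% = DMSO wells and 100% = unlabeled Bim-BH3 peptide control; higher means more loss of mP so more displacement of Bim peptide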
E coli Lon inh – inhibitors of E. coli Lon protease; purified E. coli Lon protease, fluorescence polarization; inhibition, % at 7.94 µM; 0.42% of 360,000 active; in the data active = inhibition above about 13%, passing the limit was not always enough;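 note: 0% = enzyme with probe and DMSO and 100% = no enzyme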
MEX-5 binding – C. elegans MEX-5 TCR-2 RNA binding activity; Q9XUB2; MEX-5/FITC-TCR2 RNA binding, fluorescence polarization; stronger effect = lower value; activity score (negative = inhibition of binding), % at 10 µM; 0.38% of 300,000 active; AID 1832;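 active = inhibition past about -25% in most replicates, and total fluorescence under double the plate's negative control median, limit read from the data; inconclusive = replicates evenly split on the limit, or fluorescence at least double controls; inactive = too little inhibition in most replicates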;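 note: 0% = DMSO and -100% = 5 µM competing unlabeled TCR2 RNA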
Bcl-xL conf – Bcl-xL (human) inhibition, MCL1 counter-screen confirmation. shares compounds with MCL1-BIM inh. GST-Bcl-xL / FITC-Bim BH3 peptide FP binding. inhibition, % at 10.9 µM. 54% of 1,700 active;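 active = inhibition above a cutoff equal to the mean inhibition of all tested compounds plus 3 SD, cut at about 30% in these data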;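 note: 0% = DMSO wells and 100% = unlabeled Bim BH3 control peptide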
MCL1 BIM confirm – confirmation of human MCL1 and BIM-BH3 interaction inhibitors; shares compounds with MCL1-BIM inh; GST-MCL1 / FITC-Bim-BH3 fluorescence polarization; inhibition, % at 10.9 µM; 61% of 1,700 active;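 active = inhibition above the average of all tested compounds plus 3 SD, cut at about 40% in these data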;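 note: 0% = DMSO wells and 100% = unlabeled Bim-BH3 control peptide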
The depositor's hits bear a star; ? = inconclusive; . = not tested or not shown; + = active, no number. This is a sample that favours compounds with a hit; in the whole collection about 1.4% have one here.

SMILES | BCLXL inh | GLD-1 RNA inh | MCL1-BIM inh | E coli Lon inh | MEX-5 binding | Bcl-xL conf | MCL1 BIM confirm
O=C(NC(=S)Nc1cccc2c(O)cccc12)c1ccccc1[N+](=O)[O-] | 31* | -2 | 48* | 4 | -3 | 27 | 27
Fc1ccc(C2Nc3cccc4cccc(c34)N2)cc1 | 19 | 10 | 41* | -5 | -6 | 13 | 8
CCN(C(=O)CSc1nnc(SC)s1)c1c(N)n(Cc2ccccc2)c(=O)[nH]c1=O | 84* | 59* | 93* | -9 | . | -5 | -3
COC(=O)c1cc2c(=O)n3ccccc3nc2n(Cc2cccnc2)c1=N | 6 | 3 | 10 | . | -5 | . | .
O=C(CCN1CCN(Cc2ccccc2)CC1)Nc1cccc(Br)c1 | 2 | -3 | 4 | 3 | -1 | . | .
CC(=O)[C@@H]1[C@@H](C(=O)c2ccccc2)[C@]2(C(=O)Nc3ccccc32)[C@H]2C=Cc3cc(F)ccc3N12 | 20 | 6 | 15 | 2 | 1 | . | .
Cc1ccc(S(=O)(=O)c2nc(C)oc2NCc2ccccc2)cc1 | 10 | 11 | 40* | . | 1 | 10 | 57*
O=C1NC(=O)[C@@H]2C3c4ccccc4C=CN3[C@H](C(=O)c3cccs3)[C@H]12 (some centres not stated) | 123* | 102* | 124* | . | -53* | 61* | 87*
O=C(O)c1ccc(-n2cccc2/C=C2/SC(=O)N(CC(=O)N3CCCC3)C2=O)cc1 | 14 | 1 | 55* | -6 | -21 | 19 | 50*
C=CCSC1=N/C(=C\C=C\c2ccco2)C(=O)S1 | 13 | 0 | 47* | -8 | 0 | 3 | 27
Oc1ccccc1C=Nc1cccc2ccccc12 | 12 | 5 | 10 | 2 | 1 | . | .
CC(C)OC(=O)c1sc2nc(-c3ccccc3)ccc2c1N | 5 | 3 | 6 | -8 | -2 | . | .
COc1ccc(/C=C(\C#N)C(=O)NCCc2ccccc2)cc1OCc1ccccc1 | 1 | 2 | 7 | -10 | 0 | . | .
O=C(c1cc(-c2ccco2)nn1-c1cccc(Cl)c1)N1CCCCC1 | 3 | -6 | 70* | -11 | 2 | 26 | 65*
CCC(C)(C)NC(=O)C(c1cccc(OC)c1OC)N(CCC(C)C)C(=O)CCC(=O)Nc1cc(C)on1 (configuration not stated) | 0 | -3 | -2 | 1 | 0 | . | .
COc1ccc(S(=O)(=O)Nc2cccc3c2O[C@H](CN(C)S(=O)(=O)c2ccc(Cl)cc2)[C@H](C)CN([C@H](C)CO)C3=O)cc1 | . | 0 | . | 4 | . | . | .
CCOC(=O)C1CCN(C(=O)Nc2ccc3nc(-c4ccco4)c(-c4ccco4)nc3c2)CC1 | 101* | 56* | 143* | 13 | -4 | 68* | 100*
COc1ccccc1-c1cnc2c(c1)C(=O)N([C@@H](C)CO)C[C@H](C)[C@H](CN(C)C)O2 | . | . | . | 0 | . | . | .
COc1ccc(C2=CC3=C(Br)C(=O)C(C)(O)C(=O)C3=CO2)cc1 (configuration not stated) | 23 | 9 | 18 | 7 | -7 | . | .
CCNC(=O)C1(C)CCCN(Cc2cccc3c2OCCO3)C1 (configuration not stated) | . | . | . | -1 | . | . | .
O=c1c2c(ncn2C2CCCC2)n(Cc2ccccc2)c(=O)n1CCOc1ccccc1 | -1 | 1 | 4 | -10 | 1 | . | .
CCOc1ccccc1/C=C/C(=O)N1CCN(C(=O)c2ccco2)CC1 | . | -2 | . | -1 | . | . | .
COc1ccc(CCN2CC(C(=O)NCCc3cn[nH]c3)CCC2=O)cc1 (configuration not stated) | 2 | -4 | -5 | 5 | 1 | . | .
COc1cccc(=O)c2c(C)n(CC(=O)c3ccccc3)c(C)c12 | 24 | 3 | 47* | -12 | 3 | 13 | 16
Nc1nnc(CC(=O)N/N=C/c2cc([N+](=O)[O-])cc(Br)c2O)s1 | 8 | -1 | 44* | -7 | ? | 16 | 43*
SMILES | BCLXL inh | GLD-1 RNA inh | MCL1-BIM inh | E coli Lon inh | MEX-5 binding | Bcl-xL conf | MCL1 BIM confirm
COc1ccccc1C1NC(=O)CCC1[N+](=O)[O-] (configuration not stated) | -1 | 3 | -3 | -4 | 3 | . | .
CC1C2C(C)N(C)C(=O)N(C)C2N(C)C(=O)N1C (configuration not stated) | 81* | 41* | 85* | 7 | -40* | 74* | 90*
CC(C)n1c(SCC(=O)Nc2nncs2)nnc1-c1ccco1 | 12 | 4 | 41* | . | 0 | 14 | 45*
O=S(=O)(Nc1cccc(S(=O)(=O)N2CCCCCC2)c1)c1ccccc1 | 3 | -2 | -3 | 4 | 0 | . | .
Cc1cc(=O)oc(C)c1C(=O)Nc1ccc2ncccc2c1 | 100* | -27 | 97* | -6 | -19 | 79* | 82*
O=c1ccc2cc3c([nH]c4ccc(Br)cc43)oc-2c1O | 46* | 8 | 85* | -32 | -79* | 24 | 69*
CC(=O)C(Sc1nc(NC(C)(C)C)nc(N(C)C)n1)C(C)=O | 7 | 2 | 193* | -8 | 0 | 7 | -1
CCCCCCn1c(=O)[nH]c2nc3cc(N)ccc3nc2c1=O | 187* | 187* | + | . | -49* | 171* | 198*
CC(C)OCCCn1c(=N)c(C(N)=S)cc2c(=O)n3ccccc3nc21 | 83* | 11 | 82* | -33 | -18 | 70* | 86*
Cc1ccc(C(=O)N/C(=C\c2ccc(-c3ccccc3[N+](=O)[O-])o2)C(=O)NCCCN(C)C)cc1 | 76* | 51* | 80* | 18 | -27* | 19 | 9
CC1CCN(S(=O)(=O)c2cc3c4c(c2)C(C)C(=O)N4CCC3)CC1 (configuration not stated) | 3 | 9 | 2 | -5 | 5 | . | .
CC[C@]12CCCN3CCc4c(n(c5ccccc45)[C@](O)(C(=O)OC)C1)[C@@H]32 | 3 | 2 | 5 | -4 | . | . | .
CCCNc1c(F)c(F)c2c(C)c3ccccc3nc2c1F | 114* | 83* | 125* | 60* | -29* | 106* | 123*
N#CC(c1nc2ccccc2nc1N1CCOCC1)S(=O)(=O)c1ccccc1 (configuration not stated) | 6 | 3 | 8 | -3 | . | . | .
CCOC(=O)C1(Cc2cccc(Cl)c2)CCCN(C(=O)c2c(CC)noc2C)C1 (configuration not stated) | 6 | 4 | 42* | 0 | 1 | 4 | 1
CC1(C)Cc2c(sc3[nH]c(=S)n(Cc4ccco4)c(=O)c23)CO1 | 1 | 3 | -6 | -8 | 2 | . | .
COC(=O)CCC(=O)OC1(C)C(=O)C=C2C=C(C3CC3)N(Cc3ccc4c(c3)OCO4)C=C2C1=O (configuration not stated) | 12 | 17 | 9 | 0 | -6 | . | .
c1ccc(-c2nnc(CN3CCCc4ccccc43)o2)cc1 | 65* | -4 | 72* | -18 | -6 | 46* | 68*
